Measurements published in PubChem BioAssay AID2289 (National Center for Advancing Translational Sciences (NCATS), 2010).
The campaign covered roughly 340,000 compounds. About 3,300 (0.97%) were called active. About 9% were inconclusive and are not listed. Calls come from the whole dose curve; as a rule, active = well fitted inhibition curve with a large enough effect; inconclusive = small, poorly fitted or top-dose-only effect, or effect the other way; inactive = flat fitted curve, though single readings scatter. The list shows a part of the results.

Experiment: qHTS Assay for Modulators of miRNAs and/or Inhibitors of miR-21; note: nearly all actives have a fitted effect of over 55% in size
Details: HeLa miR-21-FLuc reporter, luciferase luminescence, 48 h; actives lower the signal
How it was run: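 HeLa cells endogenously expressing miR-21, stably carrying CMV-driven firefly luciferase with a downstream miR-21 binding site, 2000 cells/well. Titrations up to approximately 40 uM, 48 hours; luciferase luminescence read.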
Potency is the fitted concentration of half-maximal effect.

Potency, active:
O=C(c1ccc(F)cc1)N1CCC(c2ccccc2)C1 (stereo not given) 7.36 µM
CCOC(=O)C1(Cc2cccc(OC)c2)CCCN(C(=O)CCN2CCCO2)C1 (stereo not given) 5.85 µM
O=C(Nc1ccccc1F)c1ccc2ncsc2c1 9.27 µM
CN(C)CCNC(=O)c1cc2c(s1)-c1ccccc1OC2 13.1 µM
c1ccc(-c2ccc(-c3ccccn3)s2)nc1 0.736 µM
Cc1nc(-c2ccc(Cl)cc2)sc1C(=O)O 11.7 µM
CCn1cnc2sc(C(=O)Nc3ccc4c(c3)OCO4)c(C)c2c1=O 3.16 µM
O=C(Nc1cc2c(cc1Cl)OCCCO2)c1ccco1 3.69 µM
O=c1oc2ccccc2cc1-c1ccccc1 16.5 µM
Cc1c(-c2nsc(NC(=O)c3cccs3)n2)nnn1-c1ccc(Cl)cc1 2.07 µM
C=CCNC(=O)/C=C/c1ccc(C(C)C)cc1 7.36 µM
Cc1ccc(Cn2nc(C)cc2C(=O)Nc2ccccc2Cl)cc1 7.36 µM
CCCCc1ccc(NC(=O)C2CCCO2)cc1 (stereo not given) 1.85 µM
O=C(O)c1ccccc1N/N=C/c1cc(Br)cc(Br)c1O 2.07 µM
CC(=O)c1sc(N/N=C\c2ccc(N(C)C)cc2)nc1C 0.927 µM
COc1ccc2c(c1)Cc1sc(NC(C)=O)nc1-2 0.631 µM
Cc1ccc(-c2nc3ccccc3nc2NN)cc1 1.17 µM
C#Cc1cccc(NC(=O)CSc2nnc(-c3ccc(C(F)(F)F)cn3)o2)c1 4.14 µM
FC(F)(F)c1ccnc(Oc2ccc(C3=NCCS3)cc2)c1 1.65 µM
CC(C)c1nn2c(=O)cc(COC(=O)c3cccs3)nc2s1 8.26 µM
COc1cc(/C=N/OCC(=O)NC2CCCCC2C)ccc1OCc1ccc(Cl)cc1 (stereo not given) 4.65 µM
CSc1ccccc1OCc1cc(C(=O)N(C)Cc2ccncn2)no1 8.26 µM
CCc1nn2c(=O)cc(COC(=O)c3cccs3)nc2s1 9.27 µM
COc1cc2c(cc1NC(=O)c1ccccc1F)CCCC2 7.36 µM
Cc1c(C(=O)N2CCc3ccccc32)oc2ccccc12 0.736 µM
CCOc1ccc2nc(SCC(=O)c3cccs3)sc2c1 4.14 µM
CCc1ccc2oc(-c3cc(N=Cc4cccc(OC)c4O)ccc3O)nc2c1 0.656 µM
CCOc1ccc(Nc2oc(Cc3ccccc3)nc2C#N)cc1 11.7 µM
C/C(=N\O)c1sc(-c2ccccc2)nc1C 1.85 µM
CC(=O)Cn1nnc2sc(-c3ccccc3)cc2c1=O 1.85 µM
CCOC(=O)C1(Cc2ccccc2)CCCN(C(=O)c2cnn(CC)c2)C1 (stereo not given) 9.27 µM
C=CCNC(=O)c1cc(-c2ccccc2O)on1 16.5 µM
CCOC(=O)c1c(N)sc(-c2ccccc2)c1C 11.7 µM
CC1CCCCN1c1nc(-c2ccc(C(C)(C)C)cc2)nc2ccccc12 (stereo not given) 0.585 µM
O=C(Oc1ccc2c(c1)OCO2)c1ccc(F)cc1Cl 16.5 µM
Nc1nccc(/C=C/c2ccc(Cl)cc2)n1 2.07 µM
O=C(Nc1ccc2c(c1)CCC2)C1COc2ccccc2O1 (stereo not given) 1.47 µM
c1ccc2c(COn3nnc4ccccc43)cccc2c1 2.61 µM
Clc1ccc(COn2nnc3ccccc32)c(Cl)c1 2.61 µM
Fc1cccc(Cl)c1CNc1n[nH]c(-c2ccco2)n1 7.36 µM
CCOC(=O)c1c(C)[nH]c(C(=O)OCc2ccccc2F)c1C 0.414 µM
C/C(=N/NC(=O)c1cccs1)c1ccc(N2CCOCC2)cc1 11.7 µM
Cc1ccc(Nc2nc(N)nc(CSC(=S)N3CCOCC3)n2)c(C)c1 10.4 µM
O=c1[nH]c(/C=C/c2ccc(Br)cc2)nc2ccccc12 0.369 µM
Cc1ccn2c(Nc3ccc4c(c3)OCCO4)c(-c3ccc(Cl)s3)nc2c1 13.1 µM
COc1ccc2cc(-c3ccn[nH]3)ccc2c1 0.927 µM
CCOc1ccc(N=Nc2c(N)[nH][nH]c2=O)cc1 2.93 µM
CC(C)(C)n1cnc2cc(NC(=O)c3cccs3)ccc21 1.65 µM
O=C(Nc1ccc(F)cc1)/C(Cl)=C/c1ccccc1 1.31 µM
COc1cccc(-n2nnc(-c3nc(-c4cccs4)no3)c2N)c1 1.04 µM
Cc1ccc(NC(=O)C(=O)c2ccc(C)cc2)cc1 2.93 µM
CCOC(=O)c1cc2c(=O)c3cc(C)ccc3oc2nc1C 1.04 µM
Clc1ccc(OCc2cn3cccnc3n2)c2ncccc12 14.7 µM
O=C(O)c1cccc(N/N=C/c2cc(Br)cc(Br)c2O)c1 5.21 µM
O=c1cc(-c2ccccc2)oc2ccc(O)cc12 3.29 µM
Cc1ccc(OCCn2c(=O)n(C)c3ccccc32)cc1 7.36 µM
O=C(NC(=O)c1ccc(Cl)cc1)OC1CCCCC1 16.5 µM
Cc1occc1C(=O)NN=C1C2CC3CC(C2)CC1C3 1.31 µM
O=C(COc1ccccc1F)N/N=C1\CCCc2ccccc21 3.29 µM
Oc1ccc(NC(=S)N=Nc2c(O)[nH]c3ccccc23)cc1 11.7 µM
Cn1c(=O)n(C)c2cc(NS(=O)(=O)c3ccc(F)cc3)c(NCc3ccccc3)cc21 9.27 µM
Clc1ccccc1OCc1nnc(-c2ccccc2)o1 7.36 µM
O=C(NC1CCCCC1)c1cc(-c2cccs2)on1 2.93 µM
Cc1cccc(N(CC(=O)Nc2ccc(-c3nc4ccc(C)cc4s3)cc2)S(C)(=O)=O)c1 4.14 µM
O=C(Nc1ccccc1O)c1ccc(NC(=O)C2CC2)cc1 6.56 µM
O=C(c1ccc(-c2cccc(C(F)(F)F)c2)o1)N1CCOCC1 14.7 µM
CC1CCN(C(=O)CSc2nc3ccccc3[nH]2)CC1 2.93 µM
Cc1ccc(Nc2nc(N)c([N+](=O)[O-])c(NCCO)n2)cc1C 13.1 µM
COc1ccc(NC(=O)c2cc(F)cc(F)c2)cc1Cl 9.27 µM
C/C(=N/NC(=O)c1ccccc1)C(=O)O 2.93 µM
CCN1CCC2(CC1)Oc1c(OC)cccc1C1CC(c3cccnc3)=NN12 (stereo not given) 11.7 µM
O=C(O)c1ccc(-c2nc(-c3ccc(Cl)cc3)cs2)cc1 0.414 µM
Cc1cc(Cl)c2oc(C(=O)N3CCN(c4cccc(C)n4)CC3)c(C)c2c1 4.65 µM
CC1CCCC(C)N1C(=O)c1cc(-c2cccs2)on1 (stereo not given) 16.5 µM
Cc1cc(Cl)c2oc(C(=O)N3CCN(C(=O)c4ccco4)CC3)c(C)c2c1 14.7 µM
Cc1ccc2nc(Cl)c(/C=C/C(=O)c3ccco3)cc2c1 14.7 µM
Brc1ccc(-c2cn3cc(Cc4ccccc4)sc3n2)cc1 0.329 µM
Cc1ccc(-c2nc(-c3ccncc3)no2)cc1 1.47 µM
COc1ccccc1-c1ccc(NC2CCCC2)nn1 13.1 µM
CCn1cnc2cc(NCc3ccc(Br)cc3)ccc21 3.29 µM
CCSc1cc(C)nc2c(-c3ccccc3)cnn12 0.656 µM
c1ccc(-c2nnc(-c3ccccc3)nn2)cc1 2.07 µM
CSc1ccc(CNC(=O)c2ccc(NC(=O)c3nsc4ccccc34)cc2)cc1 0.585 µM
Cc1nnc(SCc2nc(N)nc(Nc3ccccc3)n2)s1 11.7 µM
Cc1oc(C(C)(C)C)cc1C(=O)Nc1ccc(C(=O)O)cc1 8.26 µM
CCc1c(C)c2ccc(O)c(CN3CCN(c4ccccc4)CC3)c2oc1=O 6.56 µM
CCCCn1cnc2sc(-c3ccccc3)cc2c1=O 1.31 µM
COc1ccc2nc3sc(C(=O)NCc4cccs4)c(N)c3cc2c1 1.31 µM
CN(C)c1ccc(N=Nc2cccc3ccoc23)cc1 0.826 µM
Cc1ccc(C(=O)NC(=S)NCC2CCCO2)cc1Br (stereo not given) 8.26 µM
C(=C\c1nc(-c2ccccc2)no1)/c1ccccc1 1.04 µM
COc1cccc(/C=C(/CC(=O)Nc2ccc(N3CCOCC3)cc2)c2nc3ccccc3s2)c1 16.5 µM
O=C(N/N=C/c1ccc(N2CCOCC2)cc1)c1cccs1 3.29 µM
Cc1ccc(-c2cc(C(=O)O)n(Cc3ccccc3)n2)cc1 14.7 µM
Cc1cccc(-c2cc3nc(C)cc(C)n3n2)c1 1.85 µM
Nc1c(C(=O)C2CC2)sc2nc3c(cc12)CCC3 1.85 µM
Nc1cccc2c1C(=O)N(CCOc1ccc(F)cc1)C2=O 0.826 µM
Cc1ccccc1CSc1ccc(-c2ccc3c(c2)OCO3)nn1 14.7 µM
c1ccc(CCn2nnc3ccccc32)cc1 14.7 µM
CCCSc1nnc(Nc2ccccc2C)s1 5.85 µM
O=C(CN1c2ccc(Br)cc2-c2ccccc2S1(=O)=O)N1CCCCC1 7.36 µM
C/C(=C\C(=O)c1ccc(C)cc1)Nc1cccc(O)c1 3.29 µM
Cc1ccc(SCC(=O)c2ccc[nH]2)cc1 13.1 µM
c1cn2c(Nc3ccc4c(c3)OCCO4)c(-c3ccc(N4CCOCC4)cc3)nc2cn1 6.56 µM
Cc1ccc(CNc2ccc3c(c2)ncn3C(C)C)cc1 3.29 µM
